Screening results: PubChem, several laboratories
In the library only some 2.7% were active in any assay of this set; here they are far more common.
CHT allo act = CHT positive allosteric modulators, primary screen, cell-based, membrane potential dye, choline EC20 | High affinity choline transporter 1 (Homo sapiens), Q9GZV3 | CHT-expressing cells; stronger effect = higher value; LV-AA mutant CHT in HEK293 cells | hit rate 0.49% among 310,000 | B-score at 10 µM;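 active means initial fluorescence not abnormally high and integrated response B-score, plate-corrected, over 3 SD above library mean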
IDE act = human IDE activators in live cells, primary screen, fluorescence polarization, HEK cells, FAbeta-B substrate; activation, % at 5.96 µM; FAbeta-B cleavage; 0% vehicle, 100% cell-free pure enzyme wells; hit rate 0.073% among 340,000;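 active means activation above the mean of all tested compounds plus 3 SD, set per screening campaign, cut at about 17% in these data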
IDE inh = human IDE inhibitors in live cells, primary screen, fluorescence polarization, HEK cells, FAbetaB substrate. Insulin-degrading enzyme (Homo sapiens), P14735. FAbetaB cleavage. inhibition, % at 5.59 µM. hit rate 0.41% among 320,000. AID 434962, 2010;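 active means percent inhibition above the average of all tested compounds plus 3 SD, set per screening campaign, cut at about 16% in these data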;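 further: IDE supplied by intact live HEK cells; FP after avidin binding of uncleaved biotin substrate so inhibition keeps polarization high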
ANO1 activ = TMEM16A chloride channel activators or potentiators, primary screen, cell-based, HTS; Anoctamin-1 (Mus musculus), Q8BHY3; HEK293 TMEM16A/YFP-H148Q/I152L, iodide quench fluorescence; stronger effect = lower value; B-score at 10 µM; hit rate 0.3% among 340,000; AID 623877, 2012;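 active means fluorescence-ratio B-score plate-corrected deviation score at least 3 library SD below zero, with starting fluorescence score within 5 deviations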;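 further: channel opened by trigger with iodide after compound preincubation; score built on the fluorescence ratio of max minus min over baseline; more negative score means more quench and so TMEM16A activation or potentiation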
ANO1 block = TMEM16A chloride channel inhibitors, primary screen, cell-based, HTS; Anoctamin-1 (Mus musculus), Q8BHY3; hit rate 1.2% among 310,000; normalized B-score (activity score, 25-100; higher = stronger inhibition) at 10 µM; HEK293 TMEM16A/YFP iodide influx fluorescence, ionomycin;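 active means ratio plate-corrected score three or more library SD toward inhibition, starting fluorescence score within five deviations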;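 further: score derived from kinetic fluorescence span divided by baseline fluorescence per well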
CHT block = inhibitors of human choline transporter CHT | B-score at 10 µM | AID 488975, 2010 | CHT-expressing cells, membrane potential dye, choline response; stronger effect = lower value | hit rate 0.86% among 310,000 | High affinity choline transporter 1 (Homo sapiens), Q9GZV3;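 active means B-score over 3 SD under the library average, and starting fluorescence ratio not unusually high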;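 further: choline stimulus applied at its EC90 after an EC20 pre-addition; B-score computed on integrated fluorescence ratio after choline addition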
Large screens that a line does not name were inactive.

Cc1ccc(NC(=O)/C(C#N)=C(\N)C(Cl)(Cl)Cl)nc1	ANO1 activ -11.1
COc1ccc(S(=O)(=O)N(C)C[C@H]2Oc3ccc(NS(=O)(=O)c4cccs4)cc3C(=O)N([C@H](C)CO)C[C@@H]2C)cc1	none (no result: CHT allo act, IDE inh, ANO1 block, CHT block)
CCCCC(=O)N(c1ccc(C(=O)O)cc1)c1nc(-c2ccc(Cl)cc2)c(CC)s1	ANO1 block 100
COc1ccc(NS(=O)(=O)c2ccc(NC(=S)NC(=O)C(C)C)cc2)cc1	ANO1 block 25
CC(=O)c1ccc(N2CCN(C(=O)c3ccccc3SCC(=O)NCc3ccco3)CC2)c(F)c1	none (no result: CHT allo act, IDE inh, ANO1 block, CHT block)
O=C(CSc1ccc(Cl)cc1)N1CCC(c2nc3ccccc3s2)CC1	ANO1 block 100
CC1CCN(CCCCOc2ccc([N+](=O)[O-])cc2)CC1	none
CNc1nc(SCc2ccc(C)cc2)nc2c1CCCC2	ANO1 block 100
O=C(Nc1ccccc1)N1CCN(c2ccccn2)CC1	none
N#Cc1c(=O)c2nc(NCCCO)ncc2n2c(=O)c3ccccc3[nH]c12	none
O=C(NC1CCN(Cc2ccccc2)CC1)c1cccc(S(=O)(=O)Nc2cc(C(F)(F)F)ccc2Cl)c1	ANO1 block 25
Cc1ccc(SCCNC(=O)/C=C/c2ccccc2Cl)cc1	ANO1 block 25
COc1cc(Cl)c(C)cc1NC(=O)CSc1ccc(NC(C)=O)cc1	IDE inh 18
CC(NC(=O)COC(=O)Cc1ccc(Cl)cc1)c1ccccc1 (configuration not stated)	none (no result: CHT allo act, ANO1 block, CHT block)
Cc1cc(C(=O)N/N=C/c2c(C)nn(-c3ccccc3)c2C)n[nH]1	none
Cc1ccc(-c2csc(Nc3ccccn3)n2)cc1	none
COc1ccc(C(=O)Nc2cc(C)on2)c(OC)c1	none
O=[N+]([O-])c1ccc(Sc2cccc[n+]2[O-])c2nonc12	ANO1 activ -4.9 (no result: CHT allo act, IDE inh, ANO1 block, CHT block)
CC(C)(C)OC(=O)NCCCCCc1nnc(SCc2c(F)cccc2Cl)o1	ANO1 block 100
O=C(N/N=C/c1c(F)cccc1Cl)c1ccc(Cn2cc(Br)cn2)o1	none
CN1CCc2c(OCc3ccc(F)cc3)cccc2C1=O	none
CCc1ccc(/C=C2\SC(=S)N(CCCC(=O)Nc3ccc(C(=O)O)cc3)C2=O)cc1	ANO1 block 100
O=C(COC(=O)C1CC1)NCCc1ccccc1	none (no result: CHT allo act, ANO1 block, CHT block)
O=S(=O)(O)c1cccc2c(N=Nc3ccc(O)c4ncccc34)cccc12	IDE act 36.4
COC(=O)c1c(NC(=O)CCc2ccc(C)o2)sc(C)c1C	ANO1 block 100
CCCCCCCCN1[C@@H](CC(=O)O)c2cc(C(F)(F)F)ccc2S1(=O)=O	none
O=C(CCNC(=O)C1CCN(S(=O)(=O)c2ccccc2)CC1)NCc1ccncc1	ANO1 activ -28
CCN(CC(=O)Nc1ccc(NC(C)=O)cc1)CC(=O)Nc1cc(C)on1	none (no result: CHT allo act, ANO1 block, CHT block)
CC(=O)C12OC(C)(C)OC1CC1C3CCC4=CC(=O)C=CC4(C)C3(F)C(O)CC12C (configuration not stated)	none (no result: CHT allo act, IDE inh, ANO1 block, CHT block)
COc1ccc(CCN(C)C(=O)CSc2nc3ccccc3c(=O)n2CC2CCCO2)cc1OC (configuration not stated)	none (no result: CHT allo act, IDE inh, ANO1 block, CHT block)
CCC1(C(=O)OC)NC(c2ccco2)C2C(=O)N(c3ccccc3)C(=O)C21 (configuration not stated)	ANO1 activ -4.8
Cc1ccc(N2C(=O)c3cccc4cccc(c34)C2=O)cc1	none
CCOc1ccc(CCNC(=O)CSc2nnnn2C)cc1OCC	none
O=S(=O)(c1ccc2c(c1)CCC2)N1CCNCC1	none (no result: CHT allo act, IDE inh, ANO1 block, CHT block)
CCOC(=O)c1sc(NC(=O)c2cc(-c3ccccc3C)nc3ccccc23)c(C#N)c1C	ANO1 block 100
Brc1ccc(CSc2nnc(-c3cccnc3)o2)cc1	CHT block -6.3
CC(=O)Oc1cc2c(C(=O)NCc3ccncc3)c(C)oc2c2ccccc12	ANO1 activ -21
Fc1ccc(-c2csc3ncnc(N4CCN(Cc5ccccc5)CC4)c23)cc1	none
Cc1ccc(-c2nc(S(=O)(=O)c3ccccc3)c(SCC(=O)NCC3CCCO3)o2)cc1 (configuration not stated)	none
Cc1nn(C)c(Cl)c1CN1CCC(CO)(CCOc2ccccc2)CC1	none
CC(=O)OC1COC(OC2C(O)C(C)OC(OC3C(OC4CCC5(C)C(CCC6(C)C5CC=C5C7CC(C)(C)CCC7(C(=O)O)CCC56C)C4(C)CO)OCC(O)C3O)C2O)C(O)C1OC(C)=O (configuration not stated)	ANO1 block 100 (no result: IDE act, ANO1 activ)
O=C1c2ccccc2-c2onc3ccc(N4CCCC4)c1c23	ANO1 activ -8.3 (no result: CHT allo act, IDE inh, ANO1 block, CHT block)
COc1ccccc1CNC(=O)CN(C)Cc1ccc(SC)cc1	none
Cc1ccc2c(c1)C(=O)CC(c1ccccc1)S2 (configuration not stated)	none (no result: CHT allo act, IDE inh, ANO1 block, CHT block)
O=c1c(Cl)c(Cl)cnn1Cc1nnc(-c2ccccc2Br)o1	ANO1 activ -13.3 (no result: CHT allo act, IDE inh, ANO1 block, CHT block)
COc1ccc(C(=O)/C(C#N)=N/Nc2ccc([N+](=O)[O-])cc2)cc1	ANO1 block 25
CC(=O)N1CCN(c2ccc(Oc3ccc([N+](=O)[O-])c(C(F)(F)F)c3)cc2)CC1	ANO1 block 100
CC1(C)C[C@H]2C3=CCC4[C@@]5(C)CC[C@H](O[C@@H]6O[C@H](C(=O)O)[C@@H](O)[C@H](O)[C@H]6O)[C@@](C)(CO)C5CC[C@@]4(C)[C@]3(C)C[C@H](O)[C@@]2(CO)[C@@H](O)[C@@H]1O (some centres not stated)	none (no result: CHT allo act, ANO1 block, CHT block)
CSc1ccc(CNc2ccc(Cl)cc2)cc1	ANO1 block 25
Cc1cccc2sc(N(CCCN(C)C)C(=O)c3ccco3)nc12	none
C=CCNC(=O)CSc1nc2ccccc2c(=O)n1CCc1ccc(OC)c(OC)c1	none (no result: IDE inh)
CN(c1ccc(C(=O)Nc2cccnc2)cc1)S(=O)(=O)c1ccc(Cl)cc1	none
COc1ccc(C(=O)CSC2=C(C#N)C3(CCCCC3)C(C#N)=C(N)N2)cc1	none
Cc1cc(=O)n2nc(N3CCCC(C(=O)NC4CCCCC4C)C3)sc2n1 (configuration not stated)	none
C=C1CCN(c2ccc(C(=O)NCCC)cc2[N+](=O)[O-])CC1	ANO1 activ -6.44
COC(=O)C1=C(N)c2ccccc2C1(C#N)c1ccccc1 (configuration not stated)	ANO1 activ -10
Clc1ccc(-c2ccnc(Oc3cc(Cl)ccc3Cl)n2)cc1	ANO1 block 25
COc1ccccc1-c1ccc(SCc2cccc(C)c2)nn1	ANO1 block 100
